Assay results: PubChem BioAssay AID1159580 (chemical genetic matrix, 2015)
In all, about 5,500 compounds went through this assay and about 2,000 (36%) were called active. Inconclusive results (about 18%) are left out. No stated cut-off is given here; in the data, active means normalized growth mostly below about 0.91 (no sharp cut-off); inconclusive means no clear call, values can overlap the other calls; inactive means mostly above about 0.92. This is one part of the list.

Experiment: chemical genetic growth profiling, strain panel (AID 1159580);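 further: tested at 20 µM; growth read once vehicle control cultures reached saturation at 30 °C; 1 = growth at the plate median or of vehicle wells; lower values mean less growth of the strain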
Conditions: S. cerevisiae deletion strains, growth OD

Measured: normalized growth

CCOc1ccc2nc3cc(N)ccc3c(N)c2c1
active: locus YAL021C, strain ccr4, active compounds read low 0.749 | locus YAL026C, strain drs2, active compounds read low 0.607 | locus YAL030W, strain snc1, active compounds read low 0.63 | locus YBL061C, strain skt5, active compounds read low 0.745 | locus YBR009C, strain hhf1, active compounds read low 0.353 | locus YBR023C, strain chs3, active compounds read low 0.721 | locus YBR231C, strain swc5, active compounds read low 0.702 | locus YBR279W, strain paf1, active compounds read low 0.51 | locus YCL011C, strain gbp2, active compounds read low 0.447 | locus YCL016C, strain dcc1, active compounds read low 0.462 | locus YCL061C, strain MRC1, active compounds read low 0.846 | locus YCL069W, strain vba3, active compounds read low 0.834 | locus YCR088W, strain abp1, active compounds read low 0.695 | locus YDL040C, strain nat1, active compounds read low 0.779 | locus YDR069C, strain doa4, active compounds read low 0.696 | locus YDR195W, strain ref2 0.823 | locus YDR297W, strain sur2, active compounds read low 0.705 | locus YDR335W, strain msn5, active compounds read low 0.907 | locus YEL003W, strain gim4, active compounds read low 0.534 | locus YEL037C, strain rad23, active compounds read low 0.785 | locus YER015W, strain faa2, active compounds read low 0.641 | locus YER016W, strain bim1, active compounds read low 0.679 | locus YER155C, strain BEM2 (second series), active compounds read low 0.856 | locus YFR010W, strain ubp6, active compounds read low 0.683 | locus YGL173C, strain kem1, active compounds read low 0.677 | locus YGL227W, strain vid30, active compounds read low 0.754 | locus YGL253W, strain hxk2, active compounds read low 0.761 | locus YHR013C, strain ard1, active compounds read low 0.747 | locus YHR027C, strain rpn1, active compounds read low 0.618 | locus YHR142W, strain chs7, active compounds read low 0.801 | locus YJL092W, strain hpr5, active compounds read low 0.803 | locus YJL095W, strain BCK1 (second series), active compounds read low 0.785 | locus YJL129C, strain trk1, active compounds read low 0.648 | locus YJL164C, strain tpk1, active compounds read low 0.379 | locus YJL166W, strain qcr8, active compounds read low 0.583 | locus YJL187C, strain SWE1, active compounds read low 0.846 | locus YKL160W, strain elf1, active compounds read low 0.733 | locus YKR026C, strain gcn3, active compounds read low 0.864 | locus YKR091W, strain srl3, active compounds read low 0.875 | locus YLL001W, strain dnm1, active compounds read low 0.662 | locus YLL026W, active compounds read low 0.508 | locus YLL041C, strain sdh2, active compounds read low 0.863 | locus YLR027C, strain aat2, active compounds read low 0.481 | locus YLR221C, strain rsa3, active compounds read low 0.541 | locus YLR258W, strain gsy2, active compounds read low 0.529 | locus YLR320W, strain mms22, active compounds read low 0.742 | locus YLR342W, strain FKS1, active compounds read low 0.866 | locus YLR370C, strain arc18, active compounds read low 0.704 | locus YLR384C, strain iki3, active compounds read low 0.85 | locus YML120C, strain ndi1, active compounds read low 0.252 | locus YMR058W, strain fet3, active compounds read low 0.587 | locus YMR129W, active compounds read low 0.659 | locus YMR205C, strain PFK2, active compounds read low 0.751 | locus YMR231W, strain pep5, active compounds read low 0.883 | locus YNL071W, strain lat1, active compounds read low 0.909 | locus YNL209W, strain ssb2, active compounds read low 0.53 | locus YNL248C, strain rpa49, active compounds read low 0.827 | locus YOR001W, strain rrp6, active compounds read low 0.365 | locus YOR070C, strain gyp1, active compounds read low 0.607 | locus YOR080W, strain dia2, active compounds read low 0.876 | locus YOR083W, strain WHI5, active compounds read low 0.58 | locus YOR106W, strain vam3, active compounds read low 0.489 | locus YOR265W, strain rbl2, active compounds read low 0.61 | locus YOR270C, strain vph1, active compounds read low 0.707 | locus YOR290C, strain snf2, active compounds read low 0.441 | locus YPL051W, strain arl3, active compounds read low 0.653 | locus YPL078C, strain atp4, active compounds read low 0.813 | locus YPL106C, strain sse1, active compounds read low 0.719 | locus YPL240C, strain hsp82, active compounds read low 0.623
inactive: locus YBR171W, strain sec66, active compounds read low 1.07 | locus YDL005C, strain med2, active compounds read low 0.981 | locus YDR001C, strain nth1, active compounds read low 0.94 | locus YDR137W, strain rgp1, active compounds read low 0.985 | locus YDR159W, strain sac3, active compounds read low 1.06 | locus YDR334W, strain swr1, active compounds read low 1.03 | locus YDR392W, strain spt3, active compounds read low 0.803 | locus YEL061C, strain CIN8 (second series), active compounds read low 0.997 | locus YER111C, strain swi4, active compounds read low 0.987 | locus YGL167C, strain pmr1, active compounds read low 1.03 | locus YGL240W, strain doc1, active compounds read low 1.06 | locus YHR030C, strain SLT2, active compounds read low 0.967 | locus YHR079C, strain IRE1, active compounds read low 0.89 | locus YJL095W, strain BCK1, active compounds read low 0.935 | locus YJL115W, strain asf1, active compounds read low 0.987 | locus YJL154C, strain vps35, active compounds read low 0.97 | locus YJR066W, strain TOR1, active compounds read low 0.851 | locus YLR113W, strain HOG1, active compounds read low 0.961 | locus YLR262C, strain YPT6 (second series), active compounds read low 0.891 | locus YLR357W, strain rsc2, active compounds read low 1.09 | locus YMR125W, strain sto1, active compounds read low 0.892 | locus YNL183C, strain NPR1, active compounds read low 0.875 | locus YNL322C, strain KRE1 (second series), active compounds read low 1 | locus YNR049C, strain mso1, active compounds read low 1 | locus YOR231W, strain MKK1, active compounds read low 0.901 | locus YPL256C, strain CLN2, active compounds read low 1.03
